# Results reported in PubChem BioAssay (NCATS).
# Inconclusive results are not listed. A call without a number means that no potency is given here. Activity calls are given as the source filed them. The call rests on the fitted dose curve; in most records, active means well fitted curve in the direction sought with a large enough effect; inconclusive means small, poorly fitted or top-dose-only effect, or another doubt; inactive means no such curve, though single readings can be large; an effect the other way counts as inactive or inconclusive. Peptide text beside a SMILES is read from it.
# Legend:
# [1] = P-glycoprotein substrates identified in KB-8-5-11 adenocarcinoma cell line, qHTS therapeutic library screen (AID 1346987); further: nearly all actives have a fitted effect of over 65% in size
# Procedure, shortened: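 KB-8-5-11, a colchicine-selected P-gp-overexpressing KB-3-1 subline, was grown without colchicine for the assay. Cells were seeded at 500 cells/well, dosed in concentration-response and incubated 72 h at 37 degree C, 5% CO2. Viability was read by CellTiter-Glo luminescence.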
# [2] = qHTS assay to identify small molecule inhibitors of chordoma cells - UCH-1 (AID 1259355); further: nearly all actives have a fitted effect of over 55% in size
# Procedure, shortened: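 Cells (800/well) were seeded and left overnight at 37 C, 5% CO2, then treated with drugs at 15 concentrations plus a combination mix of auranofin, camptothecin, doxorubicin, rubitecan and topotecan. Viability after 48hr was read by CellTiter-Glo luminescence.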
# [3] = qHTS assay to identify small molecule inhibitors of chordoma cells - UCH-2 (AID 1259356); further: series mostly up to about 46 µM
# [4] = Identifying Small Molecule Inhibitors of Pancreatic Cancer Stem Cells (Panc1, Adherent) (AID 1259362); settings: Potency: viability; further: potency means the concentration at half of the fitted maximal effect
# Procedure, shortened: (§1)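 Spheroids grown 14 days in stem cell media on hydrogel-coated nonadherent plates; 2D lines seeded directly. Compounds added after 4 h attachment, 48 h at 37C, 5% CO2; CellTiter-Glo luminescence normalized to DMSO (no inhibition) and no-cell wells (full inhibition).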
# [5] = Identifying Small Molecule Inhibitors of Pancreatic Cancer Stem Cells (A2780, Spheroid) (AID 1259357); settings: Potency: A2780 spheroid viability;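 further: compound exposure lasted 48 h before the ATP luminescence read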; further: potency means the concentration at half of the fitted maximal effect
# Procedure, shortened: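 Monolayer and spheroid cultures are compared. Spheroids form over 14 days in stem cell medium on hydrogel-coated low-attachment plates, then are exposed to compound for 48 h before CellTiter-Glo luminescence.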
# [6] = Identifying Small Molecule Inhibitors of Pancreatic Cancer Stem Cells (SN12C, Adherent) (AID 1259358);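 further: cell survival measured after 48 h of compound exposure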
# Procedure, shortened: as §1
# [7] = Identifying Small Molecule Inhibitors of Pancreatic Cancer Stem Cells (Panc1, Spheroid) (AID 1259359); settings: Panc1 spheroid cancer stem cell viability;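 further: potency means the concentration at half of the fitted maximal effect; compound exposure lasted 48 h before reading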
# Procedure, shortened: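 Spheroids grown 14 days in stem cell media on nonadherent hydrogel before screening; cells attached 4 h, then compound exposure 48 h at 37C, 5% CO2. CellTiter-Glo luminescence normalized to DMSO (no inhibition) and no-cell wells (full inhibition).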
# [8] = Identifying Small Molecule Inhibitors of Pancreatic Cancer Stem Cells (A278, Adherent) (AID 1259361);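 further: viability read after 48 h compound exposure; nearly all actives have a fitted effect of over 35% in size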
# Procedure, shortened: as §1
smiles,measurement,setting,value
NC(=NCc1ccccc1)NC(=O)c1nc(Cl)c(N)nc1N,Potency,[1],inactive
O=C(NCCO[N+](=O)[O-])c1cccnc1,Potency,[2],inactive
same,Potency,[3],inactive
same,Potency,[1],inactive
O=C(NCC1CCCCN1)c1cc(OCC(F)(F)F)ccc1OCC(F)(F)F (stereo not drawn),Potency,[3],inactive
COC(=O)[C@H](Cc1ccccc1)NC(=O)[C@@H](N)CC(=O)O (H-Asp-Phe-OMe),Potency,[2],inactive
same,Potency,[3],inactive
same,Potency,[1],inactive
CN(C)c1ccc(O)c2c1C[C@H]1C[C@H]3[C@H](N(C)C)C(=O)C(C(N)=O)=C(O)[C@@]3(O)C(=O)C1=C2O,Potency,[2],inactive
same,Potency,[3],inactive
same,Potency,[1],inactive
Cc1nc(Nc2ncc(C(=O)Nc3c(C)cccc3Cl)s2)cc(N2CCN(CCO)CC2)n1,Potency,[4],20.9 µM (active)
same,Potency,[1],inactive
CC(C)c1ccc2c(c1)c(SC(C)(C)C)c(CC(C)(C)C(=O)O)n2Cc1ccc(Cl)cc1,Potency,[5],18.7 µM (active)
same,Potency,[6],inactive
same,Potency,[7],18.7 µM (active)
same,Potency,[4],inactive
same,Potency,[1],inactive
Cc1cccc(C#Cc2ccccc2)n1,Potency,[5],inactive
same,Potency,[6],inactive
same,IC50 (viability decrease),[8],inactive
same,Potency,[1],inactive
CCCCCCCCOc1ccccc1C(=O)Nc1ccc(C(=O)OCC[N+](C)(CC)CC)cc1,Potency,[2],inactive
same,Potency,[3],inactive
same,Potency,[1],inactive
C=CCc1cc(OC)c(O)c(C(=O)NCCO)c1,Potency,[2],inactive
same,Potency,[3],inactive
same,Potency,[1],inactive
CN(c1nccc(=O)[nH]1)C1CCN(c2nc3ccccc3n2Cc2ccc(F)cc2)CC1,Potency,[2],inactive
same,Potency,[3],inactive
same,Potency,[1],inactive
COC(=O)C1=C(C)NC(C)=C(C(=O)OC(C)C)C1c1cccc2nonc12 (stereo not drawn),Potency,[2],inactive
same,Potency,[3],inactive
same,Potency,[1],inactive
O=C1NC(=O)C(c2ccccc2[N+](=O)[O-])=C1Nc1ccc(O)c(Cl)c1,Potency,[1],inactive
CC1Cc2ccccc2N1NC(=O)c1ccc(Cl)c(S(N)(=O)=O)c1 (stereo not drawn),Potency,[3],inactive
same,Potency,[1],inactive
CC1(C)CCC(C)(C)c2cc(NC(=O)c3ccc(C(=O)O)cc3)ccc21,Potency,[2],inactive
same,Potency,[3],inactive
same,Potency,[1],inactive
Cn1c(NCCN(CCO)CCCc2ccc([N+](=O)[O-])cc2)cc(=O)n(C)c1=O,Potency,[2],inactive
same,Potency,[3],inactive
same,Potency,[1],inactive
